Assay outcomes: PubChem BioAssay, National Center for Advancing Translational Sciences (NCATS)
This is a sample that favours compounds with a hit; in the whole collection about 18% have one here.
TDP1 cell CPT: qHTS for Inhibitors of human tyrosyl-DNA phosphodiesterase 1 (TDP1): qHTS in cells in presence of CPT | chicken DT40 Tdp1-/-;hTDP1 cells + 20 nM CPT, ATP luminescence, 48 h | AID 686979, 2013 | Potency, µM (series often up to 46.2 µM), actives largely listed as inhibitors | hit rate 12% among 420,000; note: nearly all actives have a fitted effect of over 55% in size
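Cell growth measured by CellTiter-Glo luminescence after a minimum 48 h, 37 C compound exposure with 20 nM CPT in Tdp1-knockout DT40 cells stably expressing hTDP1, seeded 400/well; qHTS titration format.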
DT40 TDP1 no CPT: qHTS for Inhibitors of human tyrosyl-DNA phosphodiesterase 1 (TDP1): qHTS in cells in absence of CPT | DT40 Tdp1-/- hTDP1 cells, no CPT, ATP luminescence, 48 h | Potency, µM (doses to about 46.2 µM), usual class: inhibitors | hit rate 15% among 420,000; note: nearly all actives have a fitted effect of over 55% in size
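A cellular qHTS used chicken DT40 cells lacking endogenous Tdp1 but carrying stably transfected human TDP1. Compounds were applied without camptothecin, and cell growth kinetics were judged by ATP-dependent luminescence after ≥48 hr.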
GCN5L2 inh: qHTS Assay for Inhibitors of GCN5L2 | Histone acetyltransferase KAT2A (Homo sapiens), Q92830 | GCN5L2 HAT assay, ThioGlo1 CoA-SH fluorescence | Potency, µM (top dose mostly 58.9 µM), most hits filed as inhibitors | hit rate 0.21% among 390,000 | AID 504327, 2011
Target sequence (Q92830 whole entry, looked up): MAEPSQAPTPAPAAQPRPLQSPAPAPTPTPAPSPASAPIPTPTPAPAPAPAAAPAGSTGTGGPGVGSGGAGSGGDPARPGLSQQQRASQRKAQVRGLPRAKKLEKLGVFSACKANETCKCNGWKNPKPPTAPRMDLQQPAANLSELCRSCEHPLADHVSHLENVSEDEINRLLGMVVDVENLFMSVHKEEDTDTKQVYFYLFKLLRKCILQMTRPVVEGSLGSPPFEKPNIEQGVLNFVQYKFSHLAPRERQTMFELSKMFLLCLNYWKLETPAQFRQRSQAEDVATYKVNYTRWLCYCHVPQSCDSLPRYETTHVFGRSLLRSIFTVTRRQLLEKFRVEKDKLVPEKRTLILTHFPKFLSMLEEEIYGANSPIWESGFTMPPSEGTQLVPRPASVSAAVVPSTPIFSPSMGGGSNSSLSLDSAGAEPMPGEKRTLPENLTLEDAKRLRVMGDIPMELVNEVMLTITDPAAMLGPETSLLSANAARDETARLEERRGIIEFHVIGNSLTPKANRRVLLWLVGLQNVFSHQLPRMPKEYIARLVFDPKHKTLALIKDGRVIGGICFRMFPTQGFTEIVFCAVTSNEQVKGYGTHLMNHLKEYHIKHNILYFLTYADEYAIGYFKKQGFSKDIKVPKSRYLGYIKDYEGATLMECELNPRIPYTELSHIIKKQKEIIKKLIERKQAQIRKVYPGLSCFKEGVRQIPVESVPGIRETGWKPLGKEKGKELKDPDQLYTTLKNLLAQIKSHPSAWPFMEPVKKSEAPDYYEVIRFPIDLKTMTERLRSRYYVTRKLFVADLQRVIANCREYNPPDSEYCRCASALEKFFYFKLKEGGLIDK
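Enzyme at 20nM final was mixed with library compounds for 15 min at room temperature. Peptide H3(1-25) at 75uM, acetyl-CoA at 70uM and ThioGlo1 at 50uM were then added. Plates were read immediately and after 20 min (Ex340nm/Em540nm).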
TDP1 inh: qHTS Assay for Inhibitors of Tyrosyl-DNA Phosphodiesterase (TDP1). Tyrosyl-DNA phosphodiesterase 1 (Homo sapiens), Q9NUW8. recombinant TDP1, AlphaScreen DNA substrate cleavage. Potency, µM (highest dose often 130 µM), hits mostly inhibitors. hit rate 0.28% among 350,000. AID 485290, 2010; note: nearly all actives have a fitted effect of over 40% in size
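Steps: enzyme plus compound, 15 min RT; add biotin/phosphotyrosine-FITC oligonucleotide (15 nM final), react 5 min; add donor/acceptor beads (10 ug/ml final), 10 min; read AlphaScreen. Tdp1 at 1 nM final.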
PLK1 PBD block: qHTS for Inhibitors of PLK1-PDB (polo-like kinase 1 - polo-box domain): Primary Screen; Serine/threonine-protein kinase PLK1 (Homo sapiens), P53350; Plk1 PBD binding of FITC phosphopeptide, fluorescence polarization; Potency, µM, usual class: inhibitors; hit rate 2.8% among 360,000; note: series mostly up to about 57 µM; nearly all actives have a fitted effect of over 65% in size
VDR inh: Inhibitors of the vitamin D receptor (VDR): qHTS; hit rate 0.93% among 400,000; Vitamin D3 receptor (Homo sapiens), P11473; VDR-SRC2-3 peptide fluorescence polarization, 2 h; Potency, µM, most hits filed as inhibitors; AID 504847, 2011
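VDR–SRC2-3 interaction, FP format. Cmpds 23 nl via pintool, brief spin, 2 h ambient incubation.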
Hits are given with their value; n = inactive; u = inconclusive; x = no result shown; [ ] = remark or other dose. Calls come from the whole dose curve; as a rule, active = well fitted curve in the direction sought with a large enough effect; inconclusive = small, poorly fitted or top-dose-only effect, or another doubt; inactive = no such curve, though single readings can be large; an effect the other way counts as inactive or inconclusive.

SMILES | TDP1 cell CPT | DT40 TDP1 no CPT | GCN5L2 inh | TDP1 inh | PLK1 PBD block | VDR inh
CC(=O)c1ccc(-c2cnc3c(NC=O)cc(-c4ccc(C(=O)NC5CC5)cc4)cn23)cc1 | 5.8µM | 5.2µM | x | x | n | x
O=C1/C(=C\c2cccc(O)c2O)SC(=S)N1Cc1ccccc1 | u | 23µM | 20µM | x | 3µM | n
c1ccc(Cn2sc(=Nc3ccccc3)nc2-c2ccccc2)cc1 | n | n | x | x | x | n
Cc1cnc(-n2ncc(C(=O)NCCN3CCOCC3)c2C(C)C)nc1-c1ccc(F)cc1 | n | n | x | x | x | x
CCc1cccc(NC(=O)CSc2n[nH]c(-c3ccccc3Cl)n2)c1 | u | u | n | n | x | n
COC(=O)CSc1nc2ccc(NC(=O)c3ccccc3C(=O)N3CCOCC3)cc2s1 | n | n | n | n | n | n
CCOC(=O)c1ccc(NC(=O)C2=C(C)Nc3nc(SCc4ccc(Cl)cc4)nn3C2c2ccc(OC)cc2)cc1 (configuration not stated) | u | u | n | n | x | n
Cc1ccc(NC(=O)CCNCc2ccco2)cc1S(=O)(=O)N(C)C | n | n | n | n | n | n
Cc1cc(N=Nc2ccc(C)c(N=Nc3cc(C)c(N)cc3N)c2)c(N)cc1N | u | 12µM | n | x | n | n
CCOC(=O)/C=C/C(=O)Nc1ccc(S(=O)(=O)N(C)c2ccccc2)cc1 | 1.8µM | u | n | n | n | n
CCc1ccccc1 | x | x | x | n | x | x
COc1c(Br)cc(Br)cc1/C=N/n1c(C)nnc1C | u | u | n | n | 27µM | u
O=[N+]([O-])c1nn(-c2ccccc2)n(O)c1=NCc1ccc2c(c1)OCO2 | u | u | n | n | n | n
O=C(NC1CCN(Cc2ccc(Cl)cc2Cl)CC1)c1ccccc1 | 20.6µM | 18.4µM | n | x | n | n
COc1ccc(NS(=O)(=O)c2cc(NC(=O)c3ccc(C)s3)ccc2N2CCOCC2)cc1 | n | n | n | n | n | n
C#CCN(C[C@H]1[C@H](OC(=O)NCc2ccc(OC)c(OC)c2)[C@H](OC(=O)NCc2ccc(OC)c(OC)c2)C[C@H]2C(=O)N(c3ccccc3)C(=O)[C@@H]12)S(=O)(=O)c1ccc(C)cc1 | n | u | x | x | n | x
CCc1ccc(NC(=O)CSc2ncc(S(=O)(=O)c3cc(C)ccc3C)c(=O)[nH]2)cc1 | x | x | n | n | x | n
CCC(c1nnnn1CCc1ccccc1)N(Cc1ccco1)Cc1cc2cc(C)cc(C)c2[nH]c1=O (configuration not stated) | 18µM | 23µM | n | n | n | n
CCOC(=O)c1c(C)[nH]c(CCC(=O)Nc2cc(C)cc(C)c2)c1C | u | 23µM | n | n | x | n
CN(N)c1nc2ccccc2nc1C(F)(F)F | u | u | n | n | 21.2µM | n
Nc1ncc(Br)cc1S(=O)(=O)NCCC(=O)N1CCN(c2ccccc2)CC1 | u | n | n | n | n | n
CC(C)Sc1ncnc2[nH]ncc12 | n | u | x | x | n | n
Cc1ccc2c(=O)c(C(=O)c3ccc(F)cc3)cn(CC(=O)NCc3ccccc3Cl)c2n1 | n | n | n | n | x | n
Cc1ccc(-n2ncc(C(=O)NCc3ccccn3)c2C2CCN(C(=O)OC(C)(C)C)CC2)cc1C | u | 18µM | n | n | x | n
COC(=O)N1CCC2(CCCN(c3ccccn3)C2)CC1 | n | n | n | x | x | n
O=C(Oc1ccc(F)cc1C(=O)/C=C/c1cccs1)c1cccc([N+](=O)[O-])c1 | 0.16µM | 0.37µM | n | n | n | u
CNc1nnc(SCC(=O)c2c(N)n(C3CC3)c(=O)[nH]c2=O)s1 | n | u | n | n | n | n
CCOc1cc(S(=O)(=O)NCc2cccs2)ccc1Cl | u | u | n | n | 27µM | n
O=C(CCl)NCCN1C(=O)S/C(=C\c2cccnc2)C1=O | u | u | n | n | n | n
C[C@@H]1CN(Cc2ccc3c(c2)CN(Cc2cn[nH]c2-c2ccccc2)CCO3)C[C@H](C)O1 | n[9.04 µM] | n | x | x | x | x
